Binding response (% of control) data for 62 compounds are collected here from PubChem BioAssay AID1531 (NMMLSC, 2009).

The campaign covered roughly 290,000 compounds. About 3,300 (1.1%) were called active. The sample holds actives, similar compounds and a random draw of the others, so the mix is not that of the screen. A number with no mark means an inactive call. No stated cut-off is given here; in the data, active means binding response below about 67% or above about 130%; inconclusive means no clear call, values can overlap the other calls; inactive means in between.

In the experiment the target is Mitogen-activated protein kinase kinase kinase 2 (Homo sapiens) (UniProt Q9Y2U5). Kind of experiment: wildtype MEKK2 PB1-MEK5 interaction, increase or decrease – biochemical, multiplex bead flow cytometry, Alexa488-MEK5, primary screen (AID 1531). To be noted: Alexa488-MEK5 binding to MEKK2 WT, at 10 µM, actives lie on both sides. For orientation: Flow cytometry measures light scatter and fluorescence of single cells or particles in a stream.
For `CCCOc1ccc(Cc2c(O)nc(N)[nH]c2=O)cc1C`, the binding response (% of control) is 105%. For the compound `CCCC[C@@H]1CN=C(N)N1CCc1cccc(F)c1`, the binding response (% of control) was 107%.

For `CN1CCN(c2ccc(S(=O)(=O)N3CCCCC3)cc2NC(=O)Cc2ccccc2F)CC1`, the binding response (% of control) is 106%. As for `CCOC(=O)c1cc2occc2n1CC(=O)N1CCN(C(=O)c2ccco2)CC1`, the binding response (% of control) is -8% [inhibitor] (active). Consider `CS(=O)(=O)Nc1cccc(C2=NN(C(=O)c3cccc(F)c3)C(c3cccs3)C2)c1` (configuration not stated), for which the binding response (% of control) is 102%. Consider `Cc1ccc2c(C)c(C(=O)N3CCN(c4ccncc4)CC3)oc2c1C`, for which the binding response (% of control) is 159% (active). Regarding `Clc1ccccc1-c1cc(COc2ccc3ccccc3c2)no1`, the binding response (% of control) is -1% (active). For the compound `CCCCCCCCCCOC(=O)Cn1c(COc2ccc(C)cc2)[n+](C)c2ccccc21`, the binding response (% of control) was 319% (active). Take `COC(=O)c1ccc(Nc2ncnc3sccc23)cc1`: the binding response (% of control) was 102%. Take `Cc1ccc(NC(=O)COc2ccc(-n3ccnc3)cc2)cc1Cl`: the binding response (% of control) was 153% (active).

Consider `Cc1[nH]c2ccccc2c1C(=O)COC(=O)c1c(-c2ccccc2)noc1C`, for which the binding response (% of control) was 113%. The figure for `CC(C)CCn1cnc2c1c(=O)n(CC(=O)NC(N)=O)c(=O)n2Cc1ccccc1` is 99%; for `COc1ccc(NC(=O)CSc2nc3ccccc3c(=O)n2C)cc1` it is 105%; for `Cc1ccc(CN(CC(=O)NC2CCCCC2)C(=O)c2csnn2)cc1` it is 104%. As for `COc1ccc(-c2noc(C(C)NS(=O)(=O)c3ccc(NC(C)=O)cc3)n2)cc1` (configuration not stated), the binding response (% of control) was 95%. As for `COc1cc(C(=O)NCCOC(=O)c2cccc(N(C)C)c2)cc(OC)c1OC`, the binding response (% of control) was 96%. Consider `C=CCN1C=C2C(=O)C(C)(OC(=O)CCc3ccccc3)C(=O)C=C2C=C1c1ccc(C#N)cc1` (configuration not stated), for which the binding response (% of control) is 142% (active).

On to `Cc1cc(Br)ccc1NC(=S)NC1CCCC1`, for which the binding response (% of control) was 94%.

Turning to `O=C(NCCc1ccc(Cl)cc1Cl)c1cc([N+](=O)[O-])c[nH]c1=O`, the binding response (% of control) was 96%. As for `O=C(CN1CCN(c2ccccn2)CC1)NC1CCCCC1`, the binding response (% of control) was 104%. `O=C(COC(=O)c1ccc(N2CCCC2=O)cc1)c1ccc(OC(F)F)cc1`: the binding response (% of control) was 0% [inhibitor] (active). Take `O=C(NC1CCN(Cc2ccccc2)CC1)c1c(F)cccc1F`: the binding response (% of control) was 113%. Take `COc1ccc(C=C(C#N)C#N)c(CSc2ccccn2)c1`: the binding response (% of control) was 103%. Turning to `COc1ccc(SC[C@H](Cc2ccccc2)N2CCN(CCc3ccccc3)CCC2=O)cc1`, the binding response (% of control) was 158% (active). Then `CCN1C(=O)N[C@@H](CCc2ccccc2)C(C(=O)OC)=C1C`, with 94%; and `Cc1[nH]c2ccccc2c1/C=N/NC(=O)CNC(=O)c1ccc2c(c1)OCO2`, with 100%; and `CN1C(=O)C2(OCCCO2)c2cc(Cl)ccc21`, with 109%. For the compound `CCCC/S(C)=N/S(=O)(=O)c1ccc(C)cc1` (configuration not stated), the binding response (% of control) is 102%.

`c1ccc2cc(OCCN3CCCC3)ccc2c1`: the binding response (% of control) was 102%.

Turning to `FC(F)(F)c1cccc(Nc2ncnc3ccccc23)c1`, the binding response (% of control) was 103%. For `CCOC(=O)/C(C#N)=C/c1ccc(OCC(=O)Nc2ccccc2)c(OC)c1`, the binding response (% of control) is 37% [inhibitor] (active). On to `Cc1cccc(NC(=S)NCCc2ccc(Cl)cc2)c1C`, for which the binding response (% of control) was 106%. With `COc1ccc(OCCCCN2CCC(C)CC2)cc1`, the binding response (% of control) was 106%. As to `CCCCOC(=O)Cn1c(=O)n(CC(=O)OCCCC)c2cc(C)ccc21`, the binding response (% of control) is 97%.

In the case of `CCn1c(=N)n(CC(=O)c2cccc(OC)c2)c2ccccc21`, the binding response (% of control) was 96%. In the case of `Cc1c(C)c2c(OCC(=O)NCCCO)cc3c(c2oc1=O)CCC(C)(C)O3`, the binding response (% of control) was 99%. `Cc1cc(OCC(=O)NCC(O)c2ccccc2)c2c(C)c(C)c(=O)oc2c1` (configuration not stated): the binding response (% of control) is 100%. Consider `Cc1cc(C)cc(N(CC(=O)NC2CCCC2)C(=O)CCC(=O)Nc2cc(C)on2)c1`, for which the binding response (% of control) is 96%.

On to `COc1ccc(Nc2ncc(F)c(N3CCOCC3)n2)cc1`, for which the binding response (% of control) is 78%. For the compound `Cc1nc(/N=C(\N)NC(=O)NC2CCCCC2)nc2ccccc12`, the binding response (% of control) is 108%. For the compound `Oc1c(C=Nc2cccc3nsnc23)ccc2ccccc12`, the binding response (% of control) was 31% [inhibitor] (active). In the case of `Cc1ccc(C(=O)NCCN2CCOCC2)cc1C`, the binding response (% of control) is 99%. Take `O=C(NCc1ccncc1)NC12CC3CC(CC(C3)C1)C2`: the binding response (% of control) is 87%.

With `C[C@H]1CC[C@]2(O[C@@H](CCO)C[C@@H](O)[C@@H]2O)O1`, the binding response (% of control) was 97%. As to `COc1ccc(/C=N/N=C2/C(=O)Nc3ccccc32)cc1O`, the binding response (% of control) is 98%. Then `Cc1cc(NC(=O)COc2ccc(Cl)cc2Cl)n(CCC#N)n1`, with 88%; and `CCOc1ccc(C)cc1S(=O)(=O)NC1CCCCCC1`, with 106%. With `C=CCOc1ccccc1NC(=O)CN1C(=O)CNC1=O`, the binding response (% of control) was 106%. Regarding `CCN(CC)CCC(c1cc(OC)c(OC)c(OC)c1)c1c(OC)cc(OC)c2c(-c3ccccc3)cc(=O)oc12` (configuration not stated), the binding response (% of control) was 90%.

As to `CC1CCN(c2ccc([N+](=O)[O-])cc2C(N)=O)CC1`, the binding response (% of control) is 95%. Regarding `COc1cccc(CN(C)CC(=O)Nc2ccccc2C(=O)Nc2ccccc2)c1`, the binding response (% of control) was 88%. For the compound `CN(C)CCCN(C(=O)c1ccc(S(=O)(=O)N2CCCc3ccccc32)cc1)c1nc2ccc(F)cc2s1`, the binding response (% of control) was 232% (active). Then `OCCNc1nc(Nc2ccc(Cl)c(Cl)c2)nc2ccccc12`, with 150% (active).

On to `COc1cc(NC(=O)c2cccnc2SC)cc(OC)c1`, for which the binding response (% of control) is 101%.

As for `COc1ccc(Cl)cc1-n1c(=S)sc2c(=O)n(-c3ccc(F)cc3)c(SCC(=O)O)nc21`, the binding response (% of control) is 101%.

For `O=C(COc1ccc(Cl)cc1)Nc1ccc2c(c1)OCO2`, the binding response (% of control) is 100%.

Regarding `CN1CCN(c2ccccc2NC(=O)COc2ccc(C3CCCCC3)cc2)CC1`, the binding response (% of control) is 145% (active). With `CC(C)(c1ccccc1)c1ccc(OCCN)cc1`, the binding response (% of control) was 117%. On to `CCCc1cc(=O)[nH]c(SCC(=O)N2C(C)CCCC2C)n1` (configuration not stated), for which the binding response (% of control) was 113%. The figure for `C#CCOCCOCCOCCNc1nc(N2CCN(C(=O)[C@H](C(C)C)n3cc(CCO)nn3)CC2)nc(N2CCN(C(=O)[C@H](C(C)C)n3cc(CCO)nn3)CC2)n1` is 97%; for `CCOC(=O)c1ccc2[nH]c3c(c2c1)CCCC3NC=O` (configuration not stated) it is 97%. Take `COc1cccc(NC(=O)NCc2ccc(F)cc2)c1`: the binding response (% of control) was 98%.
